In PubChem BioAssay (EPA / NIEHS) one finds outcome and AC50 data, which are given here for four compounds.

Results filed as inconclusive are left out. The source made the active and inactive calls. Rule for the calls: active = hit-call score of the fitted dose curve at least 0.9, where 1 is the maximum; inconclusive = response in the unintended direction; inactive = score below 0.9.

A short description of test [1]: ArunA_CellTiter_hNC: Viability Assessment in the ArunA Biomedical's Oris Neural Crest (hNC) Cell Migration Assay (AID 2283752). The gist of the method: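 hNC cells (H9 ESC-derived), 60,000/well, Matrigel, LIF + bFGF medium; 16 h 37C attachment; 72 h compound in test medium; CellTiter Aqueous One read-out; loss-of-signal vs DMSO baseline.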
Test [2] can be described thus: ArunA_NOG_BranchPointsPerNeurite: ArunA Biomedical's Neurite Outgrowth (NOG) Assay for Branch Points Per Neurite (AID 2283759). The procedure, abridged:
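Automated image analysis traced neurites (processes >10 um) from valid cell bodies after Hoechst and βIII-tubulin staining. hNN cells from H9 embryonic stem cells, 48 h exposure. Fitted bidirectionally against DMSO.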

Test [3] in a line: ArunA_CellTiter_hNP: Viability Assessment in the ArunA Biomedical's Oris Neural Crest (hNC) Cell Migration Assay (AID 2283753). The protocol:
ArunA_CellTiter_hNP is a cell-based, single-readout assay that uses human H9-derived neuroprogenitor stem cells (hNP1).Measurements were taken 72 hours after chemical dosing in a 96-well plate.ArunA_CellTiter_hNP is an assay component measured from the ArunA_CellTiter_hNP assay. It is designed to make measurements of viability, a form of viability reporter, as detected with fluorescence intensity signals by HCS Fluorescent Imaging technology. Data from the assay component ArunA_CellTiter_hNP was analyzed at the endpoint, ArunA_CellTiter_hNP, in the positive analysis fitting direction relative to DMSO as the negative control and baseline of activity. […]
To assess the hNP and hNC migration and cell titer endpoints, 60,000 cells per well were plated onto Matrigel in basal growth medium with LIF and bFGF in a 96-well plate format. […] Cell viability in the detection zone was quantitated using a Flexstation3 microplate reader (ex494 nm/em 517 nm). Corresponding cell titer endpoints were assessed for the hNP and hNC cells using the Promega CellTiter Aqueous One Solution Cell Proliferation Assay (Cat no. G3581; CellTiter 96). Finally, to gain insight into the mechanisms by which cells migrate into the detection zone, Ki-67 expression was quantified for 10 additional chemicals in the hNP and hNC systems. […]

Test [4] is described as follows: ArunA_NOG_NucleusCount: ArunA Biomedical's Neurite Outgrowth (NOG) Assay for Nucleus Count (AID 2283756). The procedure, abridged: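 Viable neuron count, from Hoechst nuclei passing size and intensity gates, imaged at 20x on differentiated H9-derived human neurons. Exposure lasted 48 h from seeding; activity was scored relative to DMSO.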
Test [5] is described as follows: ArunA_NOG_NeuritesPerNeuron: ArunA Biomedical's Neurite Outgrowth (NOG) Assay for Neurites Per Neuron (AID 2283758). The protocol: ArunA_NOG (Neurite Outgrowth) is a cell-based, image-based assay that uses human H9-derived embryonic differentiated neurons (hNN). Measurements were taken 48 hours after chemical dosing in a 96-well plate.ArunA_NOG_NeuritesPerNeuron is an assay component measured from the ArunA_NOG assay. It is designed to make measurements of neurite outgrowth related to number of neurites per neuron, using a form of morphology reporter, as detected with fluorescence intensity signals by HCS Fluorescent Imaging technology. Data from the assay component ArunA_NOG_NeuritesPerNeuron was analyzed at the endpoint, ArunA_NOG_NeuritesPerNeuron, in the positive analysis fitting direction relative to DMSO as the negative control and baseline of activity. […]
Chemical treatment: Differentiated hNN cells were seeded and immediately exposed to test medium for 48 h. Following chemical exposure, cell bodies were stained with Hoechst 33,258 to quantitate viable neuron count and neurites were labeled with bIII-tubulin/DyLight1 488. High content imaging assessed the neurite outgrowth endpoints: neurite total length per neuron (um), neurite count per neuron, and branch points per neurite using the methods described in (Harrill et al 2010). […] Fixed integration times for image acquisition in each channel were determined by manual sampling of control-treated wells across multiple plates. […]

Test [6] in a line: ArunA_Migration_hNC: ArunA Biomedical's Oris Neural Crest (hNC) Cell Migration Assay (AID 2283755). The gist of the method:
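Calcein-AM fluorescence (ex494 nm/em 517 nm) in the stopper-defined detection zone quantifies migration of hNC cells after 72 h chemical exposure; 60,000 cells/well plated on Matrigel with LIF and bFGF, 16 h pre-incubation. DMSO baseline.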

Test [7] is described as follows: ArunA_NOG_NeuriteLength: ArunA Biomedical's Neurite Outgrowth (NOG) Assay for Neurite Length (AID 2283757). The gist of the method: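 Total neurite length per neuron, from traced βIII-tubulin-labelled processes longer than 10 um on viable Hoechst-gated cells, was scored as decrease from DMSO. Cells were hESC (H9)-derived neurons given 48 h chemical exposure immediately after seeding.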

In test [8] the test system is chicken Androgen Receptor (AR), gene 422165. Nature of the test: ATG_chAR_XSP1: Attagene TRANS-FACTORIAL Multi-Species (XSP1) HepG2 Assay for chicken Androgen Receptor (AR) (AID 2283768). The procedure, abridged: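 Reporter mRNA read by RT-PCR with fluorescent labelling and capillary electrophoresis 24 h after chemical dosing of transiently transfected HepG2 cells. Chicken AR-Gal4 chimera, partially stimulated with 3 nM 6-alpha-fluorotestosterone; activity fitted upward relative to DMSO.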

For the compound `ClCC(Cl)CCl`, the compound was called inactive in test [1] and in test [2].
On to `ClC1(Cl)C2(Cl)C3(Cl)C4(Cl)C(Cl)(Cl)C5(Cl)C3(Cl)C1(Cl)C5(Cl)C24Cl` (stereo unspecified), for which the outcome in test [3], in test [4], in test [5] and in test [2] was inactive.
Usually AC50 stands for the midpoint of the concentration-response curve, whichever way the signal moves. Consider `CC(C)(C)c1cc(O)ccc1O`, for which the AC50 in test [6] is 35.8 µM (active). Moreover, the compound was called inactive in test [4], in test [7] and in test [5].
As for `C[C@]12CCC(=O)C[C@@H]1CC[C@@H]1[C@@H]2CC[C@]2(C)[C@@H](O)CC[C@@H]12`, the AC50 in test [8] is 0.282 µM (active).
